Screening data (PubChem BioAssay)
HT1080 IDH1KD tx: kills HT-1080 cells with IDH1 knockdown. HT-1080 IDH1 knockdown viability, ATP luminescence, 48 h. Potency, µM (doses to about 46.1 µM), for inactives: at the top dose activity, negative = toxicity, hits mostly cytotoxic. 360,000 compounds, 2% hits;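 note: 0% = DMSO wells and -100% = cell-free medium wells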
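Cytotoxicity counter-line: IDH1KD HT-1080, 48 h, CellTiter-Glo. Curves classed by r2, magnitude and activity.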
ATXN2 expr inh: ATXN2 expression inhibition. HEK-293 ATXN2-luciferase reporter, luminescence, 24 h. Potency, µM (titrated, usually from 57 µM), for inactives: at the top dose activity change, negative = inhibition, actives largely listed as inhibitors. 360,000 compounds, 0.72% hits; note: % is set by controls: 0 for no effect and ±100 for the full control effect; nearly all actives have a fitted effect of over 55% in size
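qHTS (up to 57 uM final) was run with 24 h compound exposure of reporter cells at 37 °C. Each well was multiplexed: SteadyGlo luminescence measured ATXN2-luciferase expression after a fluorogenic Gly-Phe-AFC viability readout (25 uM final).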
HT1080NT lethal: kills 2HG-producing HT-1080-NT fibrosarcoma cells | 360,000 compounds, 1.6% hits | Potency, µM (series often up to 46.1 µM), without a hit: top-dose activity, negative = less viability, usual class: cytotoxic | HT-1080-NT fibrosarcoma viability, CellTiter-Glo ATP luminescence, 48 h | AID 686970;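 note: NT is the 2HG producing partner of a matched IDH1 knockdown line; 0% = DMSO-treated cells and -100% = media-only wells without cells; nearly all actives have a fitted effect of over 55% in size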
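HT-1080-NT fibrosarcoma cells (2HG-overproducing), 750 cells/well in RPMI with 5% FBS, dosed after 2 h and incubated 48 h at 37C. CellTiter-Glo luminescence normalized to DMSO and no-cell wells; concentration-response curves fitted and classed.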
S2 tox: reduces viability in counter-screen for ATXN expression inhibitors | S2 cells (HEK-293 line with an ATXN2-luciferase reporter) viability, CellTiter-Fluor protease fluorescence, 24 h | Potency, µM (titrated, usually from 56.7 µM), most hits filed as cytotoxic | 400,000 compounds, 0.49% hits; note: nearly all actives have a fitted effect of over 40% in size
HepG2 tox: HepG2 cytotoxicity, counter-screen for TGF-b inhibitors | 410,000 compounds, 0.76% hits | Potency, µM (series often up to 46.1 µM), for the others: top-dose activity change, negative = cytotoxicity, hits mostly cytotoxic | HepG2 CAGA-GFP viability, ATP luminescence, 18 h | AID 588856
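CellTiter-Glo luminescence gave cytotoxicity after 18 hours at 37 degrees C. The cells were HepG2 CAGA-GFP in 1% FBS DMEM, stimulated with 500 pg/mL TGF-beta after compound addition. %Activity was normalised to no-cell wells (complete cell-killing) and DMSO (no toxicity), and curves were fitted and classified.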
TGFb SMAD3 inh: blocks TGF-b signaling; HepG2 CAGA-GFP TGF-b/SMAD3 reporter, GFP fluorescence, 18 h; TGF-beta stimulated, 500 pg/mL final; AID 588855; 410,000 compounds, 1.2% hits; Potency, µM (titrated, usually from 46.1 µM), inactives show at the top dose activity, negative = inhibition, most hits filed as inhibitors; note: % is set by controls: 0 for no effect and ±100 for the full control effect; nearly all actives have a fitted effect of over 65% in size
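Inhibition of TGF-beta-driven CAGA-GFP reporter expression in HEPG2 cells is measured by cellular GFP fluorescence after 18 h stimulation with 500 pg/mL recombinant TGF-beta in 1% FBS medium at 37 degrees C.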
* marks the source's active call; other numbers are inactive results; i = inactive; ? = inconclusive; · = not tested or not shown; ! = a repeat was not active. Sampled rows, rich in hits. Any-hit rate of the full collection: about 3.8%. Calls come from the whole dose curve; as a rule, active = well fitted curve in the direction sought with a large enough effect; inconclusive = small, poorly fitted or top-dose-only effect, or another doubt; inactive = no such curve, though single readings can be large; an effect the other way counts as inactive or inconclusive. Potency is the fitted concentration of half-maximal effect.

SMILES | HT1080 IDH1KD tx | ATXN2 expr inh | HT1080NT lethal | S2 tox | HepG2 tox | TGFb SMAD3 inh
O=C(C[n+]1c(Cl)cc(Cl)c2ccccc21)c1ccccc1 | · | · | · | · | -21% | -19%
O=C(CNC(=O)c1ccc(S(=O)(=O)N2CCCC2)cc1)N/N=C/c1ccccc1Cl | -8% | -8% | -7% | i | 26% | 29%
CC(C)c1ccc(S(=O)(=O)NCc2ccc3c(c2)CCN3C(=O)c2ccccc2)cc1 | · | · | · | · | -11% | ?
CCCN1CCN(CCNC(=O)Nc2ccc(OC)cc2OC)CC1 | · | -5% | · | ? | 8% | ?
CC(=O)N1N=C(c2ccc(NS(=O)(=O)c3ccccc3)cc2)CC1c1ccco1 (stereo not drawn) | 5.2µM* | ? | 4.6µM* | i | -24% | ?
S=C(Nc1cccc(Cl)c1)N(CCCN1CCCC1)Cc1cccn1Cc1ccc(Cl)cc1 | 18µM* | 32µM* | 16µM* | 28µM* | 25µM* | ?
COc1ccc(-c2csc(NC(=S)NC(=O)/C=C/c3ccco3)n2)cc1Br | 2.6µM* | ? | 3.7µM* | i | 0% | -18%
COc1cc(=O)n2c(c1C(=O)NCc1ccco1)CCN(Cc1cccc(Cl)c1)CC2 | · | · | · | i | · | ·
CO[C@H]1C=CO[C@@]2(C)Oc3c(C)c(O)c4c(O)c(c(C=NN5CCN(C)CC5)c(O)c4c3C2=O)NC(=O)C(C)=CC=C[C@H](C)[C@H](O)[C@@H](C)[C@@H](O)[C@@H](C)[C@H](OC(C)=O)[C@@H]1C | -16% | 19% | -16% | 28µM* | -15% | -26%
Cc1cc(N2CCN(C)CC2)nc2ccc(NC(=S)N3CCN(c4ccccn4)CC3)cc12 | ? | -18% | 16µM* | i | -27% | -25%
CCCCNC(=O)CCn1c(=O)c2cccn2c2cccnc21 | · | · | · | · | 4% | 7%
Cc1ccc(-n2nc3c(N4CCC(C(=O)NC(C)c5ccccc5)CC4)nnc(C)c3c2C)cc1 (stereo not drawn) | · | 0% | · | ? | 11µM* | 8.9µM*
Cc1cccnc1NC(=S)NC(=O)c1cccs1 | 7.1µM* | 113% | 6.3µM* | i | -4% | ?
CC[C@H](CC[C@@H](C)[C@H]1CC[C@H]2[C@@H]3CC=C4C[C@@H](O)CC[C@]4(C)[C@@H]3CC[C@]12C)C(C)C | · | -9% | · | · | · | ·
COC(=O)c1ccc(COc2ccccc2/C=C(\C#N)C(=O)Nc2ccccc2C)cc1 | 2% | -5% | 8% | ? | -8% | 4%
CCCCCOc1ccc2oc(=O)c3c(c2c1)CCCN3C(=O)CN1CCCC(C(=O)OCC)C1 (stereo not drawn) | 23µM* | 0% | ? | i | -27% | -21%
COc1c(Br)cc(Br)cc1/C=N/NC(=O)c1ccncc1 | 1% | -6% | 1% | i | 0% | 6%
CCC(C=C[C@@H]1OC(=O)C=C[C@H]1C)=C[C@H](C)CC=CC(C)=C[C@@H](C)C(=O)[C@@H](C)[C@H](O)[C@@H](C)CC(C)=CC(=O)O | · | 0.13µM* | · | · | · | ·
COc1cc2c(cc1OC)C(C)N(C(=O)Nc1cc(C)cc(C)c1)CC2 (stereo not drawn) | 7.3µM* | · | 6.5µM* | ? | -17% | -22%
O=C(Nc1ncc([N+](=O)[O-])s1)c1ccc2c(c1)OCO2 | 16µM* | 2.2µM* | 15µM* | ? | -64% | ?
O=C1CC(c2nc3ccccc3n2CCCCOc2ccccc2)CN1c1ccccc1Cl (stereo not drawn) | · | ? | · | 28µM* | -45% | ?
COc1ccc(Cl)cc1NC(=O)c1cc(S(=O)(=O)NC2CCCCCC2)ccc1F | · | · | · | · | -6% | ?
CN1C(=O)c2ccccc2Sc2ccc(NC(=O)COc3ccc(Cl)cc3)cc21 | · | -3% | · | ? | -17% | 2.8µM*
